SMILES strings stand for the structures. Out of some 48,000 compounds screened, about 13,000 (27%) showed an effect of 50% or more. The list shows a part of the results.

The assay deals with Wolbachia pipientis. Put plainly: Anti-Wolbachia Cell-Based Screen. In kind it is functional. Also on record: scale not given: in the data most compounds retested in dose-response had high values. Particulars: 5 µM.
For the molecule `O=S(=O)(C1CC1)N1CC[C@]2(C[C@H](OCC3CCOCC3)CO2)C1`, the “Percent Effect” value is reported as 2.042%.
Then `CCC(=O)Nc1ccc(F)c(S(=O)(=O)NC(C)(C)C)c1`, with -7.233%.
Then `CCOC(=O)[C@]12CCCN(Cc3nccs3)C[C@H]1CN(S(C)(=O)=O)C2.O=C(O)C(F)(F)F`, with -4.113%; and `Cn1cc(N2C(=O)CC[C@@H]3[C@H]2CCN3C(=O)c2cscn2)cn1.O=C(O)C(F)(F)F`, with -22.63%; and `CCCc1cc(=O)[nH]c2nnc(SCC(=O)NC(C)(C)C)n12`, with 7.571%.
The result for `Cc1nc(N2CCCC2)nc2c1CN(C(=O)NC(C)C)CC2` reads 102.9%; that for `Cc1ccc(C2CCCN(S(C)(=O)=O)C2)nc1` (configuration not stated), 144.7%; that for `CCCc1n[nH]c(C2CN(C(=O)CCCn3cccn3)CCO2)n1` (configuration not stated), -7.162%.
Turning to `CC(C)c1nc(CCN(C)C(=O)C2COc3ccccc3C2)no1` (configuration not stated), the “Percent Effect” value is listed as -22.02%.
The result for `Cn1c(CN2CCOC(Cn3cncn3)C2)nc2ccccc21` (configuration not stated) reads -24%; that for `CN(C)c1nccc(NCc2cc(-c3ccco3)n[nH]2)n1`, 126.3%.
In the case of `O=C1N(Cc2cccnc2)C[C@H]2CN(S(=O)(=O)c3ccccc3)CCN12`, the “Percent Effect” value is reported as -1.281%.
The result for `Cc1ccccc1C(=O)N1CCOC(c2ncc(CN(C)C)[nH]2)C1` (configuration not stated) reads 53.49%; that for `CC(C)C(NC(=O)N1CCN(c2ccc(Cl)cc2)CC1)C(=O)NC1CC1` (configuration not stated), 0.3878%.
The result for `CC(C)NC(=O)N1CCN(c2ccc(Cl)nn2)C(=O)C1` reads 110.8%; that for `CCC(C(=O)NCc1cccnc1)N(c1cccc(C)c1)S(C)(=O)=O` (configuration not stated), -6.23%; that for `CC(CNC(=O)CCc1ccccn1)c1ccsc1` (configuration not stated), 1.276%.
Then `CN(C)c1nc2c(c(N3CCC(O)CC3)n1)CN(CC1CCNC1)CC2` (configuration not stated), with -8.406%.
Take `CCc1cnc(N2C[C@@H](NC(=O)c3cscn3)[C@H]3COC[C@H]32)nc1.O=C(O)C(F)(F)F`: the “Percent Effect” value was -6.299%.
The result for `COCC1CN(S(=O)(=O)C2CC2)Cc2ncn(CC3CC3)c21` (configuration not stated) reads 93.96%; that for `CCOC(=O)NC(CNC(=O)c1cc(Cl)ccn1)CC(C)C` (configuration not stated), 7.591%.
Then `CCc1nc(C2CCCN(C(=O)NCCOC)C2)no1` (configuration not stated), with 110.5%; and `O=S(=O)(C1CC1)N1CCC2(CC1)COC(COc1ccccn1)C2` (configuration not stated), with 3.051%; and `Cn1cc(CN2CCCC(CCc3c(F)cccc3F)C2)cn1` (configuration not stated), with 4.691%.
On to `NCC1Cc2cccc(-c3ccc(O)c(F)c3)c2O1` (configuration not stated), for which the “Percent Effect” value is recorded as 16.35%.
The result for `CNC(=O)[C@H]1C[C@@H]2CN(S(=O)(=O)c3cccc(C)c3)C[C@@H]2N1C.O=C(O)C(F)(F)F` reads -8.978%; that for `CC(C)(C)c1nnc2n1C(C(=O)N1CCCC1)CC2` (configuration not stated), 107.6%.
For `COc1cc(S(=O)(=O)N2CCc3ccc(F)cc32)cc(C(=O)O)c1OC`, the “Percent Effect” value is listed as -3.468%.
Regarding `O=C(N1CCCC1)N1CCC2(CC1)CN(c1cccnc1)C(=O)CO2.O=C(O)C(F)(F)F`, the “Percent Effect” value was determined as 93.48%.
Then `Cc1ccc(C2CSCCN2C(=O)c2ccsc2)o1` (configuration not stated), with 6.011%; and `CN(Cc1nc(CS(C)(=O)=O)no1)c1ccccc1`, with 1.355%.
For `CN(Cc1cnn(C)c1)C(=O)CN1CCCC1Cn1cncn1` (configuration not stated), the “Percent Effect” value worked out at -17.06%.
The result for `CN1CCCCC[C@@H]2[C@@H]1[C@H](c1ccccc1)CN2C(=O)c1cccnc1` reads 98.96%.
Then `O=C(NC1CCc2nccn2C1)c1ccc(NC2CC2)nc1` (configuration not stated), with 9.006%.
With `CN1CCO[C@@H]2CN(C(=O)NCc3cccc(F)c3)CC[C@@H]2C1`, the “Percent Effect” value is 89.36%.
Then `Cc1cc(C)c(CNC(=O)NCc2nnc3n2CCC3)c(=O)[nH]1`, with 8.689%; and `COc1cccc(-c2cc(CN)ccc2F)c1F`, with -9.579%; and `CC(C)N(C)Cc1cnc2n1CCN(CCc1ccccc1)C2.O=C(O)C(F)(F)F.O=C(O)C(F)(F)F`, with 1.323%.
The result for `CC(=O)N[C@@H]1CN(C(=O)c2ccoc2)C[C@H]1c1ccc(C)cc1` reads 0.232%.
For the molecule `CCN(CCCc1ccccc1C)S(C)(=O)=O`, the “Percent Effect” value turned out to be 5.478%.
Regarding `COCCS(=O)(=O)NCC(C)c1cccc(C)c1` (configuration not stated), the “Percent Effect” value is -6.365%.
The result for `CS(=O)(=O)N1CCCC(C(=O)Nc2cnn(Cc3ccc(Cl)cc3)c2)C1` (configuration not stated) reads 106.8%; that for `O=C(C[C@H]1[C@H]2CN(C(=O)c3cccnc3)C[C@@H]12)Nc1cccnc1`, -0.113%.
Then `O=C(CN1CCCC(Cn2cncn2)C1)NCCOc1ccccc1` (configuration not stated), with -8.945%; and `Cc1nc(C)n(C2CCCN(C(=O)c3cn4c(C)cccc4n3)C2)n1` (configuration not stated), with 8.927%; and `CCOCC(=O)NCCCn1ccnc1-c1ccccc1`, with 90.19%.
The result for `Cc1ccnc(N2CCCC(c3noc(C(C)C)n3)C2)n1` (configuration not stated) reads 19.69%.
Regarding `CC(C)(C)OC(=O)N1CCN(c2cccnc2)CC1C(=O)O` (configuration not stated), the “Percent Effect” value came out at 114.7%.
Then `O=C(CCc1ccco1)NCC1CCCN1c1cccnn1` (configuration not stated), with 2.662%; and `NC(=O)C(NC(=O)COCCc1ccccc1)c1ccccc1F` (configuration not stated), with -15.69%.
Then `CCN(CC(F)(F)F)C(=O)C1CCCN(Cc2nc(C)c(C)o2)C1` (configuration not stated), with -1.409%.
As to `CSCC(C)(O)CNC(=O)Nc1ccc(C)cc1Br` (configuration not stated), the “Percent Effect” value was 7.748%.
As for `CCc1cc(NC(=O)N2CCC(Oc3cccnc3)C2)n(C)n1` (configuration not stated), the “Percent Effect” value is -19.7%.
The result for `CC(C)c1noc(CN2CCN(C(=O)c3ccc(F)cc3)CC2)n1` reads 109.7%; that for `COc1ccc(C(CO)NC(=O)Nc2cccc(F)c2)cc1` (configuration not stated), -21.51%; that for `Cn1ccnc1CN1CCN(CC(O)c2cccc(F)c2)CC1` (configuration not stated), 1.006%.
The result for `O=C(Nc1ccc(F)cc1)C1CNCCN1C(=O)CCc1cccnc1` (configuration not stated) reads -3.468%; that for `Cc1ccc(NC2CCN(C(=O)CN(C)C3CC3)CC2)nn1`, -0.8726%; that for `CCn1c(C(=O)N2CCCN(CC(N)=O)CC2)cc2ccccc21`, 113.2%.
As for `CC(C)Cn1cc(NC(=O)NC(C)(C)c2nccs2)cn1`, the “Percent Effect” value is recorded as -7.007%.
The result for `Cc1nnsc1C(=O)NCc1cccnc1N(C)C` reads -2.409%; that for `Cc1ccc(C(=O)NCCC2CN(c3cnn(C)c(=O)c3)CCO2)s1` (configuration not stated), 76.89%; that for `Nc1nc2c(c(N3CCSCC3)n1)CCN(Cc1ccccn1)CC2`, 1.858%.
Then `Cc1nc(CN2CCN(C(=O)c3sccc3C)CC2)cs1`, with 154.8%.
With `CC(C)CN(Cc1ccc(C(F)(F)F)nc1)Cc1cnn(C)c1`, the “Percent Effect” value is reported as -7.949%.
Then `O=C(NC1CC1)N1CCc2ncnc(-c3ccncc3)c2CC1.O=C(O)C(F)(F)F`, with -17.44%.
Then `CN(C)CCN1C(=O)CCC12CCN(C(=O)CC1CC1)CC2`, with 92.35%; and `Cc1[nH]c2ccc(C#N)cc2c1CCNc1ncnc2c1CCNCC2`, with 9.456%.
The result for `Cc1cc2[nH]c(CN3CCOC(Cc4ccccc4)C3)cc(=O)n2n1` (configuration not stated) reads -6.493%; that for `Cc1nnc(CN(C)C(=O)C(CC(C)C)N2CCCCC2=O)n1C` (configuration not stated), -1.247%.
For the molecule `NCc1csc(CCc2ccccc2)n1`, the “Percent Effect” value is on record as -7.942%.
The result for `O=C(NC1(C(=O)NC2CCCC2)CCCC1)c1ccc2[nH]ncc2c1` reads 2.222%; that for `O=C(O)C(c1cccc2c1OCC2)N1CCC(N2CCCC2)CC1` (configuration not stated), -6.638%.
Then `c1nc2c(c(NCCCn3cncn3)n1)CCN(CC1CCOC1)CC2` (configuration not stated), with 11.83%.
Then `Cc1ccc(C(=O)N2CCC(n3cc(CN)nn3)CC2)cc1F`, with 8.756%; and `COc1ccccc1Oc1ncccc1CNC(=O)C(C)N1CCCC1` (configuration not stated), with -2.64%.
For `CO[C@@H]1CCN(c2nnc(C)s2)C[C@@H]1Cc1ccccc1.O=C(O)C(F)(F)F`, the “Percent Effect” value is 97%.
Consider `CCCNc1ncc(CN2C[C@H]3CC[C@@H]2CN(C2CCOCC2)C3)cn1`, for which the “Percent Effect” value is recorded as 7.731%.
The result for `Cc1cccn2cc(CN3CCCC(c4ccn[nH]4)C3)nc12` (configuration not stated) reads 3.062%; that for `O=C1CO[C@H]2CN(S(=O)(=O)c3ccccc3)C[C@H]2N1c1ccccc1`, -3.468%; that for `Cc1nc(Nc2ncccn2)cc(C2CCCN2C2CCOCC2)n1` (configuration not stated), -10.06%.
Then `COc1ccc(CC(=O)N2CC[C@@H]3CN(C)S(=O)(=O)[C@@H]3CC2)cc1`, with 96.9%; and `COc1cc(F)c(C(C)NC(=O)c2cccnc2C)cc1OC` (configuration not stated), with -13.32%.
In the case of `O=C(CCSc1ccc(F)cc1)NS(=O)(=O)c1ccc2c(c1)OCCO2`, the “Percent Effect” value stood at 5.18%.
On to `Cc1ccc(N2CC[C@@H]3[C@@H]2CCN3C(=O)Cc2ccsc2)nn1.O=C(O)C(F)(F)F`, for which the “Percent Effect” value stood at 97.7%.
The result for `C[C@@H]1CN(c2ccc(Cl)cn2)CC[C@@]1(O)C1CCOCC1` reads 111.4%; that for `Cc1nc([C@@H]2C[C@@H]3CCN(C(=O)c4occc4C)C[C@H]3O2)no1`, -8.664%; that for `Cc1ccc(S(=O)(=O)NC[C@H]2OC[C@@H](NCc3cccs3)[C@@H]2O)cc1`, 7.979%.
The result for `O=S(=O)(c1cccc(F)c1)N1C[C@@H]2COC[C@]2(COCC2CC2)C1` reads -1.949%; that for `COc1ncc(C)cc1NC(=O)CCc1ccccn1`, -10.54%; that for `Cc1ccc(OCC(=O)NCc2ccccc2F)nc1`, -9.663%.
Then `Cc1nc2ccccc2c(=O)n1Cc1nnnn1C1CC1`, with -4.17%; and `CCc1nc(C)c(C(=O)NCCNc2ncnc3sccc23)s1`, with -61.04%; and `Brc1ccc(CN2CCC(NCc3ncc[nH]3)CC2)cc1`, with 0.1556%.
For the molecule `COc1cccc(-c2n[nH]c3c2CN(C(=O)c2cccc(=O)[nH]2)CC3)c1`, the “Percent Effect” value is recorded as -3.168%.
Then `Cc1cnccc1-c1cnn(CCNC(=O)c2ccccn2)c1C1CC1.Cl`, with 221.9%.
The result for `CCc1ccc(-c2c(C)c(-c3cnn(C)c3)nc(N)c2C#N)o1` reads 7.382%; that for `O=C(NCC(O)c1ccc(F)c(F)c1)c1ccccc1F` (configuration not stated), -40.57%; that for `Cc1ccc(C)c2c(O)cc(CN3CCC(=O)NCC3C)nc12` (configuration not stated), -0.2793%.
The result for `O=C(NC1CCCCC1)N1CCn2c(nnc2C2CCCN2)C1` (configuration not stated) reads 120.9%; that for `Cc1cc(Cl)ccc1NCC(=O)Nc1cc(C(C)(C)C)no1`, -19.79%; that for `O=C(CCc1cccc(F)c1F)N1CCN(Cc2ccco2)CC1`, 9.986%.
For the molecule `Cc1c(NC(=O)NC2CCCC2)cccc1C(=O)N1CCSCC1`, the “Percent Effect” value was 1.099%.
In the case of `CC(C)n1cnc2c1C(C(=O)NCCO)N(Cc1ccccc1)CC2.O=C(O)C(F)(F)F` (configuration not stated), the “Percent Effect” value was determined as 2.168%.
The result for `CCn1c(=O)nc2n1C(=O)N(c1cccc(Cl)c1)C2` reads 5.675%.
Then `Cl.O=C(C1CCCCC1)N1CCC2(CC1)CNCc1ccccc12`, with 2.33%.
Then `Cc1ccc(N2CCc3c(CN(C)Cc4ccco4)cncc3C2)nn1.Cl.Cl`, with 99%; and `CC[C@@H](C)[C@@H](N)C(=O)Nc1cccc(-c2cnc(N(C)C)nc2)c1`, with 111.5%; and `CC(C)NC(=O)C1CCC2(CCN(c3ncccn3)CC2)CO1` (configuration not stated), with -6.885%.
On to `COC(=O)c1ccc(CN2CCN(Cc3nc(C)no3)CC2)s1`, for which the “Percent Effect” value is given as 97.03%.
The result for `O=C(O)C(F)(F)F.O=C(O)C(F)(F)F.c1csc(CN2CCO[C@H]3[C@H](OCCN4CCCC4)CC[C@@H]32)n1` reads 6.605%; that for `CN(CCc1nc2ccccc2c(=O)[nH]1)CCC(F)(F)F`, -6.377%.
